Measured values: PubChem BioAssay AID651919 (Sanford-Burnham Center for Chemical Genomics, 2012)

Biological target: C-X-C chemokine receptor type 6 (Homo sapiens) (UniProt O00574)
Experiment: antagonism of CXCR6 versus CXCR5 signaling – cell-based, CHO-K1 PathHunter beta-arrestin, luminescence, set 4, selectivity assay for CXCR6 antagonist project, profiling panel (AID 651919)
Conditions: run 4, at 79 µM (top of the series)

Chain of C-X-C chemokine receptor type 6 (Homo sapiens) (O00574 whole entry, looked up): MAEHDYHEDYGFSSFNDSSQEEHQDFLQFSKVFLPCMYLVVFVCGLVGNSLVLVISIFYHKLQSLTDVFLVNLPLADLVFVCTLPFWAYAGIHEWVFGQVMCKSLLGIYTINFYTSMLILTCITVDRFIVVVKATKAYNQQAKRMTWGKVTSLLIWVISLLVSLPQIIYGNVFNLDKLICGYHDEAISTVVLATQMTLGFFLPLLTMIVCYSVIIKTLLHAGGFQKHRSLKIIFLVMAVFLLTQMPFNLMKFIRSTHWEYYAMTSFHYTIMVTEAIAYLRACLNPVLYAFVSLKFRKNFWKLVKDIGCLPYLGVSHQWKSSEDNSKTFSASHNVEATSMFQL

SMILES	inhibition
COc1cc(C(=O)NC2CC3CCCC(C2)N3CC(=O)Nc2ccccc2Cl)cc(OC)c1OC (configuration not stated)	99%
COc1cc(C(=O)NC2CC3CCCC(C2)N3CC(=O)Nc2ccccc2)cc(OC)c1OC (configuration not stated)	92.9%
